# Screens from PubChem BioAssay.
# CYP2C9 act: increases human cytochrome P450 2C9 activity | P11712 | activation factor at 5 µM | recombinant CYP2C9, luciferin-H conversion, luminescence; active compounds read high; factor 1 = untreated enzyme, 0 = blocked | 96,000 compounds, 1.4% hits;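 active means activation factor of 2 or more for CYP2C9 at a 5 µM dose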;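 further: 0 = sulfaphenazole-blocked wells and 1 = vehicle-only wells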
# CYP2C19 act: increases human CYP2C19 enzyme activity; P33261; activation factor at 5 µM; AID 1025; 96,000 tested, under 10 active; recombinant CYP2C19, luciferin-H EGE luminescence; active compounds read high; 0 = fully inhibited enzyme, 1 = untreated enzyme;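 active means activation factor of at least 2 at 5 µM in the primary screen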;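 further: 0 = wells with 2.5 mM tranylcypromine and 1 = vehicle-only wells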
# Target sequence (P33261 whole entry, looked up): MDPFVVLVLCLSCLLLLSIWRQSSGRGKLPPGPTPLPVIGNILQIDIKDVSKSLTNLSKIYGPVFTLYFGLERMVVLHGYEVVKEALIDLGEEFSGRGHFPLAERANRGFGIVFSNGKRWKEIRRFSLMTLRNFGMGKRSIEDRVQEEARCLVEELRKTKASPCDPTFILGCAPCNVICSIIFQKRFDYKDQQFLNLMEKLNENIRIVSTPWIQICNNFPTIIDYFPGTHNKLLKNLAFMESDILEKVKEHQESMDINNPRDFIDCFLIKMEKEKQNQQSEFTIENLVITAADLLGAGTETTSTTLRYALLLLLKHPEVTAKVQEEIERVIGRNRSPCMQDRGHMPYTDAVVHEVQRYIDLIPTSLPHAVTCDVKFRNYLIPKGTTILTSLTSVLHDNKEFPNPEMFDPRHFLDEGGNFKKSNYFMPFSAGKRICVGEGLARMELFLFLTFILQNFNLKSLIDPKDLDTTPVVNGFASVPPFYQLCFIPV
# CYP2C19 inhib: human CYP2C19 inhibition; CYP2C19 Supersomes, luciferin-H EGE luminescence, 30 min; 96,000 compounds, 21% hits; inhibition, % at 5 µM; AID 778;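 active means CYP2C19 inhibition above a set limit at 5 µM in the primary screen, cut at about 50% in these data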;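 further: plate controls were negative control wells for no effect and 2.5 mM tranylcypromine positive control for full effect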
# PostGolgi ctrl: growth of the yeast control strain, post-Golgi counter-screen; 98,000 compounds, 5% hits; inhibition, % at 10 µM; AID 738; efflux-deficient yeast background strain, growth absorbance A615, 16 h
# PostGolgi yeast: growth inhibition of a yeast mutant, post-Golgi transport screen. AID 739. 98,000 compounds, 0.9% hits. inhibition, % at 10 µM. post-Golgi transport phenotypic cell assay;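 further: yeast cells grown in 1536-well plates; yeast grown about 18 h at 30C before absorbance read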
# CYP2C9 inh: inhibitors of human CYP2C9 | CYP2C9 Supersomes, luciferin-H conversion, luminescence | inhibition, % at 5 µM | 96,000 compounds, 20% hits;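 active means blocking of liver enzyme CYP2C9 beyond about 50% at 5 µM, limit read from the data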
# The depositor's hits bear a star. Only some compounds are listed: those with a hit (about 32% of all), similar ones and a draw of the others. Unless noted, no stated cut-off is given here; in the data, active means inhibition above about 30%; inactive means the rest.
SMILES,CYP2C9 act,CYP2C19 act,CYP2C19 inhib,PostGolgi ctrl,PostGolgi yeast,CYP2C9 inh
CCCCCCCC(=O)N/N=C/c1ccco1,0.9,0.6,41.5,15.5,2.4,10.3
Brc1ccc(-c2cnnc(N3CCCC3)n2)cc1,0.6,0.5,49.0,13.4,-0.8,40.9
Cc1cc(C)nc(NC(=O)COc2cc(Cl)cc(Cl)c2)n1,1.4,1.1,-7.9,32.3*,9.4,-37.6
c1ccc(N(c2ccccc2)c2nc(N3CCCC3)nc(-n3ccnc3)n2)cc1,0.9,1,-0.6,32.4*,2.0,5.7
c1coc(Cn2c(SCc3nc4ccccc4[nH]3)nnc2-c2cnccn2)c1,0.2,0.3,67.4*,-3.9,-6.3,80.6*
O=C(NCc1ccco1)c1ccc(Cn2c(=O)c3ccccc3n(Cc3ccc(Cl)cc3)c2=O)cc1,0.1,0.2,76.1*,29.0,15.1,86.2*
Cc1n[nH]c(C)c1CCc1nc2c3ccccc3nc(SCC(=O)Nc3ccccc3F)n2n1,0.1,0.4,63.5*,9.2,10.0,94.6*
Clc1ccc(-c2nnc(SCc3ccon3)o2)c(Cl)c1,0.4,0,96.7*,12.1,-11.4,61.9*
Cc1ccc(S(=O)(=O)NCc2ccco2)cc1C,2.7*,0.2,80.1*,6.8,-2.7,-171.6
O=c1c([N+](=O)[O-])c(N2CCCCCC2)c2ccccc2n1-c1ccccc1,0.9,1,0.2,15.5,-6.7,7.4
COC(=O)c1ccccc1NC(=O)CN1CCC(n2nnc3cc(C(F)(F)F)ccc32)CC1,0.2,0.3,69.5*,11.3,-8.7,82.3*
Cc1c(C(=O)NCc2ccc3c(c2)OCO3)oc2ccc(S(=O)(=O)N3CCCC3)cc12,0.5,1,3.4,10.0,-17.8,48.5
Cc1ccc(S(=O)(=O)N2CCC(C(=O)OC(C)C(=O)NCc3ccc4c(c3)OCO4)CC2)cc1 (stereo unspecified),1.4,0.3,73.2*,1.5,-0.2,-44.0
Cc1ccccc1N1CCN(C(=O)C2CCCCC2)CC1,0.6,0.5,48.8,22.1,6.0,43.7
Cc1ccc2nc(C)c(C)nc2c1N,0.9,0.2,77.4*,-1.6,3.9,14.5
CCOc1ccc(NS(=O)(=O)c2ccc(OC)c(C)c2)cc1,0.1,0.1,93.2*,3.2,0.2,91.8*
Nc1nnc(SCc2ccccc2Cl)s1,1.1,0.3,67.8*,8.9,-16.1,-7.1
COc1ccc(N2CCN(C(=O)c3ccc(Oc4ccc(C(F)(F)F)cn4)cc3)CC2)cc1,0.9,0.8,19.1,15.9,-10.0,12.0
CSc1nc(C)c2c(c1C#N)CCCC2,1.3,0.8,18.5,12.1,18.5,-26.8
O=C(CSc1nnc(CNc2ccc(F)cc2)o1)N1c2ccccc2Sc2ccccc21,0.5,0.6,35.1,50.1*,10.9,53.4*
CSc1nc(-c2ccccc2)nc(SC)c1C(C)=O,1.1,0.9,11.2,8.1,-6.7,-11.6
C=CCn1c(SCC(=O)Nc2ccccc2CC)nnc1-c1ccncc1,0.5,0.1,91.1*,2.1,3.4,48.2
CCNC(=O)CSc1nnc(-c2cccc(S(=O)(=O)N(CC)CC)c2)n1CCc1ccccc1,0.9,1.2,-17.1,3.0,4.7,11.6
CCCOc1nc(N)c(C#N)c(-c2ccccc2F)c1C#N,0.9,0.6,38.1,27.2,-1.4,5.6
Cc1cc(C(=O)Nc2c(C)nn(Cc3ccccc3Cl)c2C)no1,0.7,0.9,13.3,-0.9,-6.8,31.6
O=c1c2ccccc2nc2n1CCN2Cc1ccc(Cl)cc1,0.3,0.3,74.3*,24.5,3.3,66.9*
CCNc1nc(NC(C)C)nc(OCC)n1,0.9,1,2.0,-5.9,15.1,12.1
Cc1cc(NC(=O)CSc2n[nH]c(CC(C)C)n2)no1,0.8,0.8,17.7,11.2,-0.5,16.5
